Assay in all cases: NCI-60 one-dose screen, 48 h (100 = growth as untreated, 0 = no growth, -100 = all killed)
What all share (conditions): 10 µM unless noted

The test system of assay [1] is MOLT-4 leukemia.
Assay [2] relates to SR leukemia.
The test system of assay [3] is RPMI-8226 leukemia.
For assay [4], the system named is OVCAR-8 ovarian.
Assay [5] deals with OVCAR-5 ovarian.
The test system of assay [6] is OVCAR-4 ovarian.
Assay [7] relates to SK-OV-3 ovarian.
Assay [8] deals with IGROV1 ovarian.
The test system of assay [9] is OVCAR-3 ovarian.
Assay [10] has as its system HS 578T breast.
Assay [11] concerns NCI/ADR-RES ovarian.
Assay [12] has as its system T-47D breast.
Assay [13] relates to BT-549 breast.
The test system of assay [14] is MDA-MB-435 melanoma.
The test system of assay [15] is SW-620 colon.
Assay [16] concerns HCT-116 colon.
Assay [17] concerns HCC-2998 colon.
Assay [18] has as its system MCF7 breast.
Assay [19] deals with KM12 colon.

This is part of a sample that, as a whole, favours compounds with a hit. Of some 83,000 tested, about 20% had one in any assay.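 For each line, cells grew in 96-well plates with the test compound present at a single concentration for 48 hours.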 A number with no mark means an inactive call. The source made the active and inactive calls. Rule for the calls: active = growth percent below 10; inactive = the rest.

For the molecule `CC1=CC(=Nc2ccc(N(CCCl)CCCl)cc2)C=C(C)C1=O`, the growth in assay [1] is -21.2% (active); in assay [2], -2.28% (active); in assay [3], 9.64% (active); in assay [4], 18.7%; in assay [5], 35%; in assay [6], -35.7% (active). Moreover, the growth is 49.9% in assay [7]; 21% in assay [8]; -62.5% (active) in assay [9]; 26.7% in assay [10]; 19.8% in [11]; -17.7% (active) in assay [12]. For the same molecule, the growth in assay [13] was 52.5%; in assay [14] it was 35.4%; in assay [15], 3.05% (active); in [16], 7.59% (active); in assay [17] it was 55.6%.

For the molecule `O=[N+]([O-])c1c(Cl)cc(Cl)c([N+](=O)[O-])c1Cl`, the growth in assay [1] is 80.8%; in [2], 69%; in assay [3] it was 90.2%; in assay [4] it was 94.7%; in assay [5], 115%; in assay [6], 112%. The growth in assay [7] was 111%; in assay [8], 100%; in assay [9] it was 78.3%; in assay [10], 109%; in assay [11], 103%; in assay [12], 22.2%. Besides, the growth in assay [13] was 114%; in assay [15] it was 65.6%; in [18] it was 45.9%; in assay [16] it was 88.5%; in [17], 114%; in assay [19] it was -2.82% (active).

Regarding `N#CCc1ccc(CC#N)cc1`, the growth was 99.9% in [1]; 97.9% in assay [2]; 98.8% in [3]; 104% in [4]; 104% in [5]; 119% in assay [6]. Moreover, the growth in assay [7] is 98.5%; in assay [8], 109%; in assay [9], 110%; in assay [10], 96.6%; in assay [11] it was 110%; in assay [12], 87.5%. Also, the growth is 95.9% in assay [13]; 102% in [14]; 96.7% in assay [15]; 91.4% in assay [18]; 98.6% in assay [16]; 108% in assay [17]. The growth in assay [19] was 102%.

`C[C@]12CC[C@H]3[C@@H](CC=C4c5nc(N)sc5CC[C@@]43C)[C@@H]1CC[C@@H]2O`: the growth was 103% in assay [1]; 91.6% in [2]; 103% in [3]; 99.5% in [4]; 107% in assay [5]; 95.7% in assay [6]. In addition, the growth in assay [7] is 103%; in [8], 114%; in assay [9], 99.6%; in [10], 105%; in [11], 102%; in assay [12], 92.2%. Besides, the growth in [13] was 99.5%; in assay [14], 92.9%; in assay [15] it was 90.1%; in assay [18] it was 104%; in assay [16], 92.1%; in [17], 98.4%. Moreover, the growth in [19] was 102%.

As to `N#CC(NC(=O)CCl)=C(Cl)Cl`, the growth in [1] is -33.6% (active); in assay [2], -18.2% (active); in assay [3], -22% (active); in assay [4], -39.3% (active); in [5] it was 44.4%; in assay [6], 21.1%. In addition, the growth was 88.5% in assay [7]; -38.6% (active) in assay [8]; -30.9% (active) in [9]; 14.8% in [10]; 11.8% in assay [11]; -30% (active) in [12]. Besides, the growth in [13] was 38.9%; in assay [14] it was 5.03% (active); in assay [15] it was -50.1% (active); in assay [18], 18.5%; in assay [16], -41.4% (active); in assay [17], -6.64% (active). Moreover, the growth in assay [19] is 56.8%.

On to `CCOC(=O)C1C(C=C(C)C)C1(C)C` (centres undefined), for which the growth in [1] was 85.1%; in assay [2] it was 99.7%; in assay [3], 96.9%; in assay [4] it was 99.6%; in [5], 80.5%; in [6], 116%. The growth in [7] was 105%; in assay [8], 120%; in [9], 103%; in assay [10], 115%; in assay [11] it was 99.1%; in [12], 115%. In addition, the growth in assay [13] is 104%; in assay [14], 102%; in assay [15], 89.3%; in assay [18] it was 112%; in assay [16], 108%; in assay [17], 96%. The growth in [19] is 94.5%.

In the case of `CC12CCC3C4CCC(=O)C=C4CCC3C1CC1CC(=O)OC12` (centres undefined), the growth in assay [1] was 95.6%; in assay [2], 90.6%; in assay [3] it was 94.3%; in [4], 97.2%; in assay [5], 107%; in [6], 103%. For the same molecule, the growth in [7] was 101%; in assay [8], 96.7%; in assay [9] it was 101%; in [10], 95.7%; in [11], 101%; in [12], 101%. Also, the growth is 107% in assay [13]; 112% in assay [14]; 102% in [15]; 98.7% in [18]; 97.1% in assay [16]; 110% in [17]. For the same molecule, the growth in [19] is 96%.

For `CC[C@H](C)[C@H](NC(=O)CN(C)C)C(=O)N(C)[C@H](C[C@@H](OC(C)=O)c1nc(C(=O)NC23C4C5C2C2C3C4C52C(=O)OC)cs1)C(C)C` (some centres undefined), the growth was 11% in assay [1]; 10.4% in assay [2]; 20.1% in assay [3]; 21.6% in assay [4]; 71.4% in [5]; 48.7% in [6]. The growth in [7] is 35.1%; in [8], 36.3%; in assay [9] it was -34% (active); in assay [10], 19.8%; in assay [11] it was 63.7%; in assay [12], 62.9%. The growth in assay [13] was 4.22% (active); in assay [14], -59.9% (active); in assay [15] it was 25.9%; in assay [18] it was 21.6%; in [16] it was -2.36% (active); in [17] it was 18.5%. The growth in assay [19] is 13.2%.

These data come from PubChem BioAssay (NCI).
